From PubChem BioAssay

The compounds below were run against Concanavalin-A (Canavalia ensiformis) (UniProt P02866) (assay: ConA small-molecule binders, primary screen, artefact control for SMM control protein annotation, biochemical, small-molecule microarray, Alexa647 label, 635 nm (AID 1127;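 further: z combines 667 nm emission intensity with signal-to-noise across three replicate slides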)). Settings: ConA-A647 binding fluorescence, higher = more signal.
Sequence of Concanavalin-A (Canavalia ensiformis) (P02866 whole entry, looked up): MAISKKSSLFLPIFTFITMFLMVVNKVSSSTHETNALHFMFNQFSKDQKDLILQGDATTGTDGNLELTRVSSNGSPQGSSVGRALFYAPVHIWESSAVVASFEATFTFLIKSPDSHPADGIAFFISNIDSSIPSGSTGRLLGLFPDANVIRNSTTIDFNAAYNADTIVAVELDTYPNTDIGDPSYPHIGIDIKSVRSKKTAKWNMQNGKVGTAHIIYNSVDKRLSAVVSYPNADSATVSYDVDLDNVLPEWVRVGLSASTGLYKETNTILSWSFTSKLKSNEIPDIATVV

| SMILES | composite z-score |
| --- | --- |
| COCCOC(=O)N1C(=O)[C@@]2(c3cc(C#CC4(O)CCCCCC4)ccc31)[C@H](c1ccccc1OCCO)N1[C@H](c3ccccc3)[C@H](c3ccccc3)OC(=O)[C@H]1[C@@H]2C(=O)N1CCc2cc(OC)c(OC)cc2C1 | 1.13 |
| [N-]=[N+]=NCc1ccccc1[C@H]1OC(c2ccc(OCCCO)cc2)=N[C@@]1(Cc1ccccc1)C(=O)N1CCCCC1 | 1.08 |
| COCCOC(=O)N1C(=O)[C@@]2(c3cc(C#CC4=CCCCC4)ccc31)[C@H](c1ccc(OCCO)cc1)N1[C@H](c3ccccc3)[C@H](c3ccccc3)OC(=O)[C@H]1[C@@H]2C(=O)N1CCc2cc(OC)c(OC)cc2C1 | 0.922 |
| COCC(=C=CC[C@H](O)c1cccc(OCCO)c1)CCO | -0.042 |
| C=CC[C@]1(C(=O)NCc2ccccc2)N=C(c2ccc(OCCCO)cc2)O[C@H]1c1ccccc1CN=[N+]=[N-] | 0.79 |
| C=C(CCCC)C(=O)CC[C@@H](OC(C)=O)c1ccc(CO)o1 | 0.0313 |
| COc1ccc(C(=O)Nc2cccc(CN3C(=O)[C@]4(O[C@H](CCn5cc(CCO)nn5)[C@@H]([Si](C)(C)c5ccc(OC)cc5)[C@@H]4C)c4ccccc43)c2)cc1 | 0.692 |
| COC(=O)c1c(CC[C@@H](CO)NC(=O)N[C@@H](Cc2ccccc2)Cn2cc(-c3ccccn3)nn2)oc(C(=O)N2CCOCC2)c1C(=O)OC | -0.376 |
| C=CCN1C(=O)[C@]2(O[C@H](CCO)[C@@H]([Si](C)(C)c3ccc(OC)cc3)[C@@H]2C)c2cc(N(C=O)c3ccccc3)ccc21 | 0.497 |
| [N-]=[N+]=Nc1ccccc1[C@H]1OC(c2ccc(OCCCO)cc2)=N[C@@]1(CCS(=O)(=O)c1ccccc1)C(=O)NCc1ccccc1 | 0.94 |
| O=C1OCCC=C[C@H]2OC34C=CCN(CCN5CCOCC5)C(=O)[C@H]3N(CCCCCO)C(=O)[C@@H]4C12 (some centres undefined) | 0.935 |
| O=C1O[C@@H](c2ccccc2)[C@@H](c2ccccc2)N2[C@@H](c3ccc(OCCO)cc3)[C@]3(C(=O)Nc4ccc(C#CCCO)cc43)[C@@H](C(=O)NC[C@H](O)c3ccccc3)[C@H]12 | 1.07 |
| CN1C(=O)C2C=CC(C(O)c3ccccc3)N(N3CCCCC3)C2C1=O (centres undefined) | 0.872 |
| O=C1NC(=O)C2C1C=CC(C(O)c1ccc(I)cc1)N2Nc1ccc(Cl)cc1Cl (centres undefined) | 1.09 |
